We go through 14 molecules from PubChem BioAssay (NCI).

About 83,000 compounds went through this panel and 20% of them were active in at least one assay; those are over-represented in the sample as a whole.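 Results are percent growth after 48 hours of single-concentration exposure. 100 means growth as in untreated cells, lower positive values show inhibition; negative values down to -100 show cell death.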 Unmarked numbers belong to inactive results. The source made the active and inactive calls. Rule for the calls: active = growth percent below 10; inactive = the rest.

What all share (assay): NCI-60 one-dose screen, 48 h (100 = growth as untreated, 0 = no growth, -100 = all killed)
Common to all, as to conditions: 10 µM unless noted

Assay [1] relates to HCT-15 colon.
For assay [2], the system named is HT29 colon.
Assay [3] has as its system SNB-75 CNS.
The test system of assay [4] is SNB-19 CNS.
Assay [5] has as its system U251 CNS.
In assay [6] the test system is PC-3 prostate.
Assay [7] relates to SK-MEL-5 melanoma.
Assay [8] has as its system UACC-62 melanoma.
Assay [9] deals with SK-MEL-28 melanoma.

`OCC1OC(n2cnc3c(Cl)ncnc32)CC1O` (stereo unspecified): the growth in assay [1] is 95.6%; in assay [2] it was 107%; in [3], 102%; in assay [4], 96.1%; in assay [5], 99.2%; in assay [6] it was 88.9%. Moreover, the growth in assay [7] was 106%; in assay [8], 101%; in assay [9], 110%.
Consider `N#C/C(=C\c1ccc(-c2ccccc2)o1)c1nc(-c2ccco2)cs1`, for which the growth in assay [1] was 47.6%; in assay [2] it was 99.8%; in assay [3] it was 91.9%; in assay [4], 94.1%; in assay [5] it was 98.3%; in [6], 77.8%. Also, the values for the growth in assay [7], in [8] and in assay [9] were 73.5%, 77.9% and 105%, respectively.
Turning to `CN(C)c1ccc(-c2ccc(-c3ccc(C(=N)N)c(F)c3)s2)cc1`, the growth is -80.8% (active) in assay [1]; -61.2% (active) in assay [2]; 98.9% in assay [3]; -71% (active) in assay [4]; -96.2% (active) in [5]; -90.4% (active) in assay [6]. In addition, the growth is -64.9% (active) in [7], -93.3% (active) in assay [8] and 74.5% in [9].
As to `CC(=O)c1c(C)[nH]c(-c2nc3ccc(N4CCN(C)CC4)cc3[nH]2)c1-c1ccc(N(C)C)cc1`, the growth was 4.03% (active) in assay [1]; 9.08% (active) in assay [2]; -9.22% (active) in assay [3]; 42.4% in [4]; 51% in assay [5]; 42% in assay [6]. Moreover, the values for the growth in [7], in assay [8] and in assay [9] were 2.25% (active), 21.1% and 45.8%, respectively.
Take `Cn1cccc1/C=C1/SC(=S)N(CCc2ccc(O)cc2)C1=O`: the growth in [1] was 22.7%; in [2], 94.9%; in assay [3], 41.2%; in assay [4], 47.2%; in assay [5], 41.8%; in assay [6], 69%. The growth is 44.2% in assay [7], 24.9% in assay [8] and 57.3% in assay [9].
For the molecule `O=C(O)c1cccc2c1-c1ccc(Cl)cc1C2`, the growth in assay [1] is 102%; in assay [2], 109%; in [3], 88.2%; in assay [4] it was 105%; in assay [5], 108%; in assay [6], 108%. The growth was 103% in assay [7], 102% in [8] and 108% in [9].
Turning to `CC(=O)Cc1nsc(NC(=O)c2ccoc2COc2ccccc2)n1`, the growth was 105% in assay [1]; 107% in assay [2]; 99.4% in assay [3]; 93.6% in [4]; 96.5% in assay [5]; 89.9% in assay [6]. Moreover, the results for the growth in assay [7], in [8] and in assay [9] were 101%, 93% and 103%, respectively.
For the molecule `CC(=O)O[C@H]1CC[C@@]2(C)C(=CC[C@@H]3[C@@H]2CC[C@]2(C)C(=O)N(O)C(=O)C[C@@H]32)C1`, the growth is 58.9% in assay [1]; 89.2% in [2]; 75.8% in assay [3]; 95.5% in assay [4]; 69.3% in assay [5]; 75.7% in assay [6]. The growth in assay [7] was 98.4%; in assay [8], 100%; in [9], 89.6%.
On to `CC1(C)C(=O)/C(=C\c2ccccn2)C[C@]2(C)[C@H]3CC[C@@H]4[C@@H](C(=O)/C=C/c5ccccn5)CC[C@@]4(C)[C@]3(C)CC[C@@H]12`, for which the growth in assay [1] is -31% (active); in assay [2] it was -13.6% (active); in [3], -3.97% (active); in [4] it was 4.66% (active); in assay [5] it was -80.5% (active); in assay [6], 9.61% (active). The growth is -82.5% (active) in [7], -54.2% (active) in [8] and -32.1% (active) in [9].
For the molecule `N#Cc1c(-c2ccc(O)cc2)c2c(N)nn(-c3ccccc3)c2[nH]c1=O`, the growth in assay [1] was 109%; in assay [2], 111%; in assay [3] it was 104%; in assay [4], 99.8%; in assay [5], 103%; in assay [6], 102%. Besides, the results for the growth in assay [7], in [8] and in assay [9] were 98%, 96% and 109%, respectively.
As to `CC(=O)c1c(C)[nH]c(-c2nc3ccc(N4CCN(C)CC4)cc3[nH]2)c1-c1ccc(OCC2CCOCC2)cc1`, the growth was 5.23% (active) in assay [1]; 8.59% (active) in assay [2]; -9.92% (active) in assay [3]; 42.7% in assay [4]; 48.2% in assay [5]; 40.4% in assay [6]. The values for the growth in assay [7], in assay [8] and in assay [9] were -1.59% (active), 20.4% and 45.7%, respectively.
`COc1cc(OC)c2c(c1)c1nc3cc(C)c(C)cc3nc1n2CCN(C)C`: the growth was 77.2% in assay [1]; 85.8% in assay [2]; 74.6% in assay [3]; 89.1% in assay [4]; 90.9% in [5]; 85.3% in assay [6]. The growth in [7] was 94.4%; in assay [8], 94.3%; in [9], 104%.
As to `NC1=C(C/C(N)=N\O)C(c2ccccc2Cl)c2c(ccc3ccccc23)O1` (stereo unspecified), the growth in assay [1] was 47.7%; in [2], 97.1%; in assay [3], 75.2%; in assay [4], 86.8%; in assay [5], 91.3%; in assay [6] it was 74.2%. Also, the growth was 86.8% in assay [7], 52.2% in [8] and 80.2% in assay [9].
Consider `CCOC(=O)c1ccc2c(c1)[n+](=O)c(C(=O)C1CCCS1)c(C(F)(F)F)n2[O-]` (stereo unspecified), for which the growth was -72% (active) in [1]; -82.4% (active) in [2]; -100% (active) in assay [3]; -77.4% (active) in assay [4]; -100% (active) in assay [5]; -75.4% (active) in [6]. Also, the values for the growth in assay [7], in [8] and in assay [9] were -96.9% (active), -80.4% (active) and -93.6% (active), respectively.
